Bioassay records from PubChem BioAssay.
A selection: hits, their analogues and other compounds. The true share with any hit is near 5.7%.
HT1080NT lethal – kills 2HG-producing HT-1080-NT fibrosarcoma cells | HT-1080-NT fibrosarcoma viability, CellTiter-Glo ATP luminescence, 48 h | Potency, µM (highest dose often 46.1 µM), most hits filed as cytotoxic | 360,000 tested, 1.6% active;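 note: NT is the 2HG producing partner of a matched IDH1 knockdown line; nearly all actives have a fitted effect of over 55% in size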
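Viability by CellTiter-Glo luminescence after 48 h compound exposure at 37C of HT-1080-NT cells (750/well, RPMI, 5% FBS). % activity scaled between DMSO wells and medium-only wells, then curve-fitted and categorized by curve class.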
KB-3-1 tox – KB-3-1 parental cell cytotoxicity; KB-3-1 viability, CellTiter-Glo ATP luminescence, 72 h; Potency, µM (doses to about 46.1 µM), most hits filed as cytotoxic; 400,000 tested, 1.4% active; note: nearly all actives have a fitted effect of over 60% in size
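Viability of parental KB-3-1 cells, measured by CellTiter-Glo luminescence, followed a 72 h incubation at 37 °C with pinned compounds in phenol-red-free DMEM containing 10% FBS.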
HT1080 IDH1KD tx – toxicity to HT-1080 IDH1 knockdown cells (counter line) | Potency, µM (top dose mostly 46.1 µM), most hits filed as cytotoxic | 360,000 tested, 2% active | AID 686971 | HT-1080 IDH1 knockdown viability, ATP luminescence, 48 h
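Viability of IDH1-knockdown HT-1080 fibrosarcoma cells was assessed by CellTiter-Glo after 48 h at 37 °C with titrated compound; concentration-effect curves were classified by fit quality and response size.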
KB-V1 cytotox – KB-V1 MDR subline cytotoxicity; 400,000 tested, 3.4% active; KB-V1 MDR cells viability, CellTiter-Glo, 72 h; Potency, µM (highest dose often 46.1 µM), most hits filed as cytotoxic; note: nearly all actives have a fitted effect of over 60% in size
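KB-V1 cells (P-gp-expressing MDR subline of KB-3-1) in phenol-red-free DMEM with 10% FBS were exposed to library compounds over a concentration series for 72 h at 37 degrees C. Viability read by CellTiter-Glo luminescence; concentration-effect curves fitted after normalization.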
Hits are given with their value; – = inactive; ? = inconclusive; · = not tested or not shown; ! = not confirmed by another sample. Calls come from the whole dose curve; as a rule, active = well fitted curve in the direction sought with a large enough effect; inconclusive = small, poorly fitted or top-dose-only effect, or another doubt; inactive = no such curve, though single readings can be large; an effect the other way counts as inactive or inconclusive.

SMILES	HT1080NT lethal	KB-3-1 tox	HT1080 IDH1KD tx	KB-V1 cytotox
Cc1ccc(-c2cc(NC=O)c3ncc(-c4cnn(C)c4)n3c2)cc1	?	10.3µM	?	5.8µM
Cc1cc(Cl)ccc1OCC(=O)NCCOc1nc(N2CCCCC2)nc(N2CCOCC2)n1	–	–	–	4.1µM
CCC(=O)N1c2ccc(S(=O)(=O)CCC(=O)N3CCN(c4ccc(F)cc4)CC3)cc2CC1C (configuration not stated)	·	–	·	–
O=c1[nH]c(=O)n(C2OC(CO)C(O)C2O)cc1F (configuration not stated)	10µM	21µM	0.92µM	21µM
O=C(CN1C(=O)COc2ccc(S(=O)(=O)N3CCOCC3)cc21)N1CCN(c2ccccc2F)CC1	·	–	·	–
Cc1cc(C(=O)O/N=C(\N)c2ccc(C(C)(C)C)cc2)no1	–	–	–	–
Oc1c(C(c2ccc(Cl)cc2)N2CCCC2)cc(Cl)c2cccnc12 (configuration not stated)	?	–	?	–
COc1cccc(CNc2cccc(C(F)(F)F)c2)c1O	–	20.6µM	–	–
COc1ccccc1C(c1nnnn1CCc1ccccc1)N1CCN(c2ccccc2)CC1 (configuration not stated)	–	–	–	–
CC(C)n1c(O)c(N=Nc2ccc(Cl)nn2)c2ccccc21	–	–	–	12µM
O=C(NCCN1CCOCC1)c1cc(Cl)ccc1Cl	–	–	–	–
CCOc1ccc(CCNC(=O)Cn2c(=O)oc3ccccc32)cc1OCC	–	–	–	18µM
CCS(=O)(=O)c1ccc2oc(SCC(=O)NCc3ccccc3)nc2c1	–	–	–	–
CCC(C)NC(=O)c1ccc2nc(Cc3ccc(OC)cc3)oc2c1 (configuration not stated)	–	–	–	–
CC(=O)N1CCc2cc(CNC(=O)Nc3ccc(Br)c(C)c3)ccc21	·	–	·	–
CCSc1nc2n(n1)C(c1cccc(F)c1)C1=C(CCCC1=O)N2 (configuration not stated)	–	–	–	13µM
CC(C)Oc1ccc(CNC(=O)Cc2ccc(NC(=O)N3CCSc4ncccc43)cc2)cc1	·	?	·	–
COc1ccc2nc3ccccc3[n+]([O-])c2c1	–	–	–	–
COc1ccc(S(=O)(=O)c2c(O)c(C)cc(NS(=O)(=O)c3ccc(Cl)cc3)c2C(C)C)cc1	·	–	·	–
Cc1ccccc1OCc1nc(-c2ccc(NC(=O)c3ccco3)cc2)no1	–	–	–	–
COc1cccc(Nc2nc(N)nc(CCl)n2)c1	7.3µM	–	10µM	–
CC(SCc1ccccc1)C(=O)N/N=C/c1ccc2c(c1)OCO2 (configuration not stated)	–	–	–	–
O=C(OCC1CCCO1)c1ccc2c(c1)N(Cc1cccc(Cl)c1)C(=O)c1ccccc1S2(=O)=O (configuration not stated)	·	–	·	–
CCCc1c(-c2cccc(Br)c2)ncn1Cc1cccc(-c2ccccc2)c1	?	?	?	16.4µM
CCN(CC)c1cc(C)c2cc(NC(=O)c3ccc(OC)c(OC)c3)ccc2n1	·	16.4µM	·	–
SMILES	HT1080NT lethal	KB-3-1 tox	HT1080 IDH1KD tx	KB-V1 cytotox
COc1ccc(NC(=S)N(Cc2ccc(N(C)C)cc2)Cc2ccco2)cc1	–	–	–	–
C[N+](C)(CCCCCI)c1ccc(/C=C/c2nc3ccccc3s2)cc1	·	?	·	–
COc1ccc(CCNC(=O)CSc2n[nH]c(-c3ccccc3Cl)n2)cc1OC	·	–	·	–
CC(C)(C)OC(=O)N1CCC(c2c(C(=O)N3CCN(c4ncccn4)CC3)cnn2-c2ccc(F)cc2)CC1	·	–	·	–
CCN(CC)S(=O)(=O)c1ccc(C(=O)NCCc2cc3c(OC)ccc(OC)c3[nH]c2=O)cc1	–	–	–	7.31µM
Cc1cc(C)cc(NC(=O)CSc2nc3c(c(=O)[nH]2)CN(Cc2ccc(F)cc2)CC3)c1	–	–	–	21µM!
COc1ccc(NC(=O)COC(=O)c2c3c(nc4ccccc24)CCCC3)cc1	–	?	?	?
CNCC(=O)c1c[nH]c2ccccc12	·	–	·	–
CN1CCN(c2ccc(Cl)cc2NC(=O)/C=C/c2ccc(F)cc2)CC1	23µM	–	16µM	–
Cc1n[nH]c(=O)n1-c1cccc(C(F)(F)F)c1	–	–	–	–
COc1ccc(-c2csc3nc(C)nc(N4CCCCC4)c23)cc1OC	16.4µM	?	?	?
Cc1ccc2c(c1)C(=O)N1[C@H]3c4cc(Cl)ccc4OC[C@@H]3[C@H](c3ccccc3)[C@]1(C)C(=O)N2	–	?	?	–
COc1ccc(C(NC(=O)c2cccnc2)c2cc(Cl)c3cccnc3c2O)cc1OC (configuration not stated)	21µM	?	12µM	6.5µM
CC1=CC(C)(C)N(S(=O)(=O)c2ccc(C)cc2)c2ccc(C)cc21	3.2µM	6.5µM	6.3µM	?
CN(C)S(=O)(=O)c1ccc(C(=O)OCC2COC(C)(C)O2)cc1 (configuration not stated)	–	–	–	?
O=C(Nc1ccc2c(c1)OCCO2)c1cccc2nc3ccccc3nc12	–	?	–	6.5µM
O=S(=O)(c1ccc(Cl)cc1)c1snnc1-c1ccccc1	11.6µM	5.8µM	7.31µM	?
CC(=O)Nc1ccc(N2CCCCC2)c(C(=O)Nc2cccc(C)c2)c1	–	–	?	7.3µM
COc1ccc(C(=O)NCCS(=O)(=O)N(C)C2CCCCC2)cc1	–	–	–	18µM
